Laboratory results: paper PMC5540273 (PLoS ONE, 2017)
Read-outs that look alike come from different tables or passages of the source.

Legend:
SRMS = conditions: concentration: 1 μM, replicates: in singlicate; n = 1
SRPK1 = conditions: concentration: 1 μM, replicates: in singlicate; n = 1
SRPK2 = conditions: concentration: 1 μM, replicates: in singlicate; n = 1
SRPK3 = conditions: concentration: 1 μM, replicates: in singlicate; n = 1
STK16 = conditions: concentration: 1 μM, replicates: in singlicate; n = 1
STK33 = conditions: concentration: 1 μM, replicates: in singlicate; n = 1
STK35 = conditions: concentration: 1 μM, replicates: in singlicate; n = 1
STK36 = conditions: concentration: 1 μM, replicates: in singlicate; n = 1
STK39 = conditions: concentration: 1 μM, replicates: in singlicate; n = 1
SYK = conditions: concentration: 1 μM, replicates: in singlicate; n = 1
SgK110 = conditions: concentration: 1 μM, replicates: in singlicate; n = 1
TAK1 = tested on: T1, TAK1; conditions: concentration: 1 μM, replicates: in singlicate; n = 1
T1 construct: gene MAP3K7

TAOK1 = conditions: concentration: 1 μM, replicates: in singlicate; n = 1
TAOK2 = conditions: concentration: 1 μM, replicates: in singlicate; n = 1
TAOK3 = conditions: concentration: 1 μM, replicates: in singlicate; n = 1
TBK1 = conditions: concentration: 1 μM, replicates: in singlicate; n = 1
TEC = conditions: concentration: 1 μM, replicates: in singlicate; n = 1
TESK1 = conditions: concentration: 1 μM, replicates: in singlicate; n = 1
TGFBR1 = conditions: n = 1
TGFBR2 = conditions: concentration: 1 μM, replicates: in singlicate; n = 1
[1] = concentration: 1 μM, replicates: in singlicate
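Note: KINOMEscan kinase panel screen.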

## CCC(CC)(CC)n1cnc2c(N)ncnc21 [SKF-97620]
SRMS
  %Inh: 22%
SRPK1
  %Inh: 14%
SRPK2
  %Inh: 20%
SRPK3
  %Inh: 22%
STK16
  %Inh: 2%
STK33
  %Inh: 0%
STK35
  %Inh: 0%
STK36
  %Inh: 4%
STK39
  %Inh: 0%
SYK
  %Inh: 11%
SgK110
  %Inh: 8%
TAK1
  %Inh: 6%
TAOK1
  %Inh: 48%
TAOK2
  %Inh: 2%
TAOK3
  %Inh: 22%
TBK1
  %Inh: 15%
TEC
  %Inh: 35%
TESK1
  %Inh: 0%
TGFBR1; [1]
  %Inh: 52%
TGFBR2
  %Inh: 0%

## COc1cc2c(Nc3cccc(NC(=O)c4ccccc4)c3)ncnc2cc1OCCCN1CCOCC1 [GSK223810]
SRMS
  %Inh: 0%
SRPK1
  %Inh: 34%
SRPK2
  %Inh: 0%
SRPK3
  %Inh: 23%
STK16
  %Inh: 0%
STK33
  %Inh: 4%
STK35
  %Inh: 5%
STK36
  %Inh: 9%
STK39
  %Inh: 0%
SYK
  %Inh: 9%
SgK110
  %Inh: 0%
TAK1
  %Inh: 0%
TAOK1
  %Inh: 0%
TAOK2
  %Inh: 0%
TAOK3
  %Inh: 0%
TBK1
  %Inh: 1%
TEC
  %Inh: 0%
TESK1
  %Inh: 0%
TGFBR1; [1]
  %Inh: 0%
TGFBR2
  %Inh: 0%

## O=C(c1ccc(-c2cc(-c3c[nH]nc3-c3ccccn3)ccn2)cc1)N1CCCC1 [GW792479]
SRMS
  %Inh: 0%
SRPK1
  %Inh: 0%
SRPK2
  %Inh: 64%
SRPK3
  %Inh: 26%
STK16
  %Inh: 16%
STK33
  %Inh: 0%
STK35
  %Inh: 0%
STK36
  %Inh: 0%
STK39
  %Inh: 0%
SYK
  %Inh: 20%
SgK110
  %Inh: 6%
TAK1
  %Inh: 0%
TAOK1
  %Inh: 0%
TAOK2
  %Inh: 45%
TAOK3
  %Inh: 0%
TBK1
  %Inh: 59%
TEC
  %Inh: 8%
TESK1
  %Inh: 20%
TGFBR1; 1 µM
  %Inh: 93.6%
TGFBR2
  %Inh: 39%

## CCc1nc(-c2cccc(N(C)S(=O)(=O)c3ccccc3)c2)c(-c2ccnc(Nc3ccc(N4CCN(C(C)=O)CC4)nc3)n2)s1 [GSK1645895]
SRMS
  %Inh: 19%
SRPK1
  %Inh: 19%
SRPK2
  %Inh: 0%
SRPK3
  %Inh: 0%
STK16
  %Inh: 41%
STK33
  %Inh: 0%
STK35
  %Inh: 0%
STK36
  %Inh: 99.4%
STK39
  %Inh: 0%
SYK
  %Inh: 0%
SgK110
  %Inh: 0%
TAK1
  %Inh: 0%
TAOK1
  %Inh: 0%
TAOK2
  %Inh: 0%
TAOK3
  %Inh: 2%
TBK1
  %Inh: 27%
TEC
  %Inh: 7%
TESK1
  %Inh: 0%
TGFBR1; [1]
  %Inh: 17%
TGFBR2
  %Inh: 0%

## COc1ccc(-c2oc3ncnc(N)c3c2-c2ccc(OC)cc2)cc1 [SB-589132]
SRMS
  %Inh: 6%
SRPK1
  %Inh: 30%
SRPK2
  %Inh: 53%
SRPK3
  %Inh: 0%
STK16
  %Inh: 57%
STK33
  %Inh: 0%
STK35
  %Inh: 0%
STK36
  %Inh: 0%
STK39
  %Inh: 24%
SYK
  %Inh: 20%
SgK110
  %Inh: 0%
TAK1
  %Inh: 0%
TAOK1
  %Inh: 0%
TAOK2
  %Inh: 0%
TAOK3
  %Inh: 0%
TBK1
  %Inh: 0%
TEC
  %Inh: 15%
TESK1
  %Inh: 36%
TGFBR1; [1]
  %Inh: 7%
TGFBR2
  %Inh: 12%

## O=C(CCO)NCCn1ccc2ncnc(Nc3ccc(Oc4cccc(C(F)(F)F)c4)c(Cl)c3)c21
SRMS
  %Inh: 0%
SRPK1
  %Inh: 0%
SRPK2
  %Inh: 0%
SRPK3
  %Inh: 4%
STK16
  %Inh: 8%
STK33
  %Inh: 0%
STK35
  %Inh: 5%
STK36
  %Inh: 0%
STK39
  %Inh: 0%
SYK
  %Inh: 4%
SgK110
  %Inh: 0%
TAK1
  %Inh: 0%
TAOK1
  %Inh: 0%
TAOK2
  %Inh: 10%
TAOK3
  %Inh: 0%
TBK1
  %Inh: 16%
TEC
  %Inh: 0%
TESK1
  %Inh: 6%
TGFBR1; [1]
  %Inh: 0%
TGFBR2
  %Inh: 0%

## Fc1ccc(Nc2nccc(-c3c(-c4ccc(Cl)cc4)nn4ncccc34)n2)cc1F [GW829058]
SRMS
  %Inh: 22%
SRPK1
  %Inh: 0%
SRPK2
  %Inh: 0%
SRPK3
  %Inh: 6%
STK16
  %Inh: 23%
STK33
  %Inh: 1%
STK35
  %Inh: 0%
STK36
  %Inh: 8%
STK39
  %Inh: 22%
SYK
  %Inh: 7%
SgK110
  %Inh: 9%
TAK1
  %Inh: 38%
TAOK1
  %Inh: 10%
TAOK2
  %Inh: 16%
TAOK3
  %Inh: 27%
TBK1
  %Inh: 31%
TEC
  %Inh: 8%
TESK1
  %Inh: 16%
TGFBR1; [1]
  %Inh: 0%
TGFBR2
  %Inh: 0%

## Cn1cc(-c2ccc3c(c2)CCN3C(=O)Cc2cccc(C(F)(F)F)c2)c2c(N)ncnc21 [GSK2606414]
SRMS
  %Inh: 0%
SRPK1
  %Inh: 24%
SRPK2
  %Inh: 0%
SRPK3
  %Inh: 100%
STK16
  %Inh: 11%
STK33
  %Inh: 0%
STK35
  %Inh: 0%
STK36
  %Inh: 0%
STK39
  %Inh: 1%
SYK
  %Inh: 0%
SgK110
  %Inh: 0%
TAK1
  %Inh: 0%
TAOK1
  %Inh: 4%
TAOK2
  %Inh: 0%
TAOK3
  %Inh: 3%
TBK1
  %Inh: 9%
TEC
  %Inh: 1%
TESK1
  %Inh: 5%
TGFBR1; [1]
  %Inh: 0%
TGFBR2
  %Inh: 9%

## COc1ccc(Nc2nccc(N3CCC(NC(=O)c4cccc(NC(C)=O)c4)C3)n2)cc1 (stereo not drawn) [GSK1379732]
SRMS
  %Inh: 9%
SRPK1
  %Inh: 18%
SRPK2
  %Inh: 61%
SRPK3
  %Inh: 0%
STK16
  %Inh: 11%
STK33
  %Inh: 2%
STK35
  %Inh: 0%
STK36
  %Inh: 0%
STK39
  %Inh: 15%
SYK
  %Inh: 18%
SgK110
  %Inh: 10%
TAK1
  %Inh: 0%
TAOK1
  %Inh: 0%
TAOK2
  %Inh: 0%
TAOK3
  %Inh: 0%
TBK1
  %Inh: 0%
TEC
  %Inh: 0%
TESK1
  %Inh: 26%
TGFBR1; [1]
  %Inh: 4%
TGFBR2
  %Inh: 0%
